The entries come from a sample that favours hits as a whole.
IL1B secr inh – qHTS for Inhibitors of Inflammasome Signaling: IL-1-beta AlphaLISA Primary Screen. THP-1 LPS/ATP IL-1B secretion, AlphaLISA, 16 h; hits give low values. activity change, % at 57.5 µM. 360,000 tested, 4.7% active; in the data active = activity change below about -50%; inconclusive = mostly about -30% to -49%
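THP-1 cells pretreated 1 hr with compounds (up to 57.5 uM final), then stimulated with LPS (250 ng/mL final) plus ATP (1.25 mM final); secreted IL-1B measured by AlphaLISA after 16 hr, decreased signal indicating inhibition.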
12-LOX inh – Primary qHTS assay for inhibitors of human arachidonate 12S-lipoxygenase (ALOX12): Round 2. Polyunsaturated fatty acid lipoxygenase ALOX12 (Homo sapiens), P18054. purified 12hLO, xylenol orange hydroperoxide absorbance. Potency, µM (top dose mostly 108 µM), without a hit: at the top dose activity change, negative = inhibition, actives largely listed as inhibitors. 580,000 tested, 1.1% active; also: potency is read from the fitted curve at half-maximal effect
Target sequence (P18054 whole entry, looked up): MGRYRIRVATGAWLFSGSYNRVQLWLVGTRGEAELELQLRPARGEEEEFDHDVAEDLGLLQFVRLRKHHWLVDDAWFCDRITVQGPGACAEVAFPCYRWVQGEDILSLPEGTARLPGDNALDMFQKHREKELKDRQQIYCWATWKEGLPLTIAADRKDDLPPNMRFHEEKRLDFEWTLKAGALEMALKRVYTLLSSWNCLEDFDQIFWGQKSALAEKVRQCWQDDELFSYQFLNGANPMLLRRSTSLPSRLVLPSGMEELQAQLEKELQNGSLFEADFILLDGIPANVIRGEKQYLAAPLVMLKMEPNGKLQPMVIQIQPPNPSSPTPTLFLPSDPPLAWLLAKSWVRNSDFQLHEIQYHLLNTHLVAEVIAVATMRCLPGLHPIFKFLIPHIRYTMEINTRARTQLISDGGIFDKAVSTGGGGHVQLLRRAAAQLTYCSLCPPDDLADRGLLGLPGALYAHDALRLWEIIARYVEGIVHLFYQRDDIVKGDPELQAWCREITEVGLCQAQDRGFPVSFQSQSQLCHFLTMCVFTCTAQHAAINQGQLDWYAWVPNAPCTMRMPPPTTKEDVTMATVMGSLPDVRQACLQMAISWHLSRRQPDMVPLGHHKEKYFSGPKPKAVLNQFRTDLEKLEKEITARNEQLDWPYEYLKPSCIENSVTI
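Hydroperoxide product was detected by ferrous iron/xylenol orange as the 573 to 405 nm absorbance ratio. Arachidonic acid at 40 uM (final) was turned over for 30 min at room temperature by 150 nM human 12hLO, pH 7.0 Hepes buffer, after 15 min compound preincubation.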
HT1080NT lethal – qHTS for induction of synthetic lethality in tumor cells producing 2HG: qHTS for the HT-1080-NT fibrosarcoma cell line. Potency, µM (highest dose often 46.1 µM), without a hit: at the top dose activity, negative = less viability, usual class: cytotoxic. HT-1080-NT fibrosarcoma viability, CellTiter-Glo ATP luminescence, 48 h. 360,000 tested, 1.6% active;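 also: NT is the 2HG producing partner of a matched IDH1 knockdown line; potency is read from the fitted curve at half-maximal effect; 0% = DMSO-treated cells and -100% = media-only wells without cells; nearly all actives have a fitted effect of over 55% in size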
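Luminescent CellTiter-Glo readout after 48 hours of compound exposure at 37 degrees C defined viability of HT-1080-NT cells. Activity was normalized to DMSO wells and cell-free media wells; concentration-response curves were fitted and assigned curve classes.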
TDP1 cell CPT – qHTS for Inhibitors of human tyrosyl-DNA phosphodiesterase 1 (TDP1): qHTS in cells in presence of CPT | chicken DT40 Tdp1-/-;hTDP1 cells + 20 nM CPT, ATP luminescence, 48 h | Potency, µM (top dose mostly 46.2 µM), without a hit: top-dose activity change, negative = growth inhibition, most hits filed as inhibitors | 420,000 tested, 12% active | AID 686979, 2013; also: potency is read from the fitted curve at half-maximal effect; nearly all actives have a fitted effect of over 55% in size
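Chicken DT40 Tdp1-/- cells complemented with human TDP1, 400 cells/well, exposed to compounds plus 20 nM camptothecin for at least 48 h at 37 C; viability read as ATP content by CellTiter-Glo luminescence.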
DT40 TDP1 no CPT – qHTS for Inhibitors of human tyrosyl-DNA phosphodiesterase 1 (TDP1): qHTS in cells in absence of CPT | Potency, µM (series often up to 46.2 µM), inactives show at the top dose activity change, negative = growth inhibition, usual class: inhibitors | 420,000 tested, 15% active | DT40 Tdp1-/- hTDP1 cells, no CPT, ATP luminescence, 48 h | AID 686978, 2013; also: potency is read from the fitted curve at half-maximal effect; nearly all actives have a fitted effect of over 55% in size
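No-CPT arm: Tdp1-/-;hTDP1 DT40 cells (400/well) plus compounds, incubated ≥48 hr at 37 °C. Readout CellTiter-Glo luminescence.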
HT1080 IDH1KD tx – qHTS for induction of synthetic lethality in tumor cells producing 2HG: qHTS for the HT-1080-IDH1KD cell line | AID 686971, 2013 | HT-1080 IDH1 knockdown viability, ATP luminescence, 48 h | 360,000 tested, 2% active | Potency, µM (highest dose often 46.1 µM), without a hit: at the highest dose activity, negative = toxicity, most hits filed as cytotoxic;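 also: potency is read from the fitted curve at half-maximal effect; 0% = DMSO wells and -100% = cell-free medium wells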
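Luminescent ATP read-out (CellTiter-Glo, 10 min at room temperature) after 48 h compound exposure at 37 °C gave viability of IDH1-knockdown HT-1080 cells. Activity was normalised to DMSO and cell-free wells, then fitted as concentration-response curves.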
Starred values were filed as active, the others as inactive; ? = inconclusive; · = no result given; ! = repeats disagree; [ ] = another dose, or the depositor's remark. Unless noted, calls follow the shape of the dose curve; as a rule, active = well fitted curve in the direction sought with a large enough effect; inconclusive = small, poorly fitted or top-dose-only effect, or another doubt; inactive = no such curve, though single readings can be large; an effect the other way counts as inactive or inconclusive. Unless noted, % is scaled to controls: 0 for no effect and ±100 for the full control effect.

SMILES	IL1B secr inh	12-LOX inh	HT1080NT lethal	TDP1 cell CPT	DT40 TDP1 no CPT	HT1080 IDH1KD tx
OC(c1ccccc1)c1nc(-c2cc(F)cc(F)c2)cs1 (centres undefined)	-8	-5%	?	?	?	?
Cc1ccn2cc(-c3ccc(O)c(O)c3)nc2c1	48	?	-18%	16µM*	9.2µM*	-3%
CC1CC(C)CN(C(=O)C2CCCN(c3ncnc4c3nc3n4CCCCC3)C2)C1 (centres undefined)	-8	?	-13%	23µM*	15µM*	-6%
Cc1cc(C)nc(N/N=C/c2ccccc2OCc2ccccc2)n1	-10	-13%	-2%	?	?	1%
CCOC(CNC(=O)c1ccc2c(c1)ncn2-c1ccc(OCc2ccccc2)cc1)OCC	·	11%	·	·	·	·
C=C[C@@H]1c2cccc(C)c2N(S(=O)(=O)c2ccc(C)cc2)[C@H](c2ccccc2)C1(C#N)S(=O)(=O)c1ccccc1 (some centres undefined)	35	?	-10%	?	21µM*	-7%
COc1ccc(C(=O)N(Cc2ccccc2)Cc2cc3cc4c(cc3[nH]c2=O)OCCO4)cc1	13	5%	?	11µM*	11µM*	-23%
CC(C)Cc1ccc(C(C)/C=C2/CCC(CN3CCCCC3)C2=O)cc1 (centres undefined)	-106*	?	?	2.9µM*	2.9µM*	?
O=C1/C(=C/c2ccccc2)Oc2cc(OC(=O)N3CCOCC3)ccc21	-68*	-19%	11%	?	?	11%
COc1cccc(-c2n[nH]c3c2CN(C(=O)c2oc(C)cc2C)CC3)c1	·	4%	·	·	·	·
CCCCCCCCN1C(=O)[C@H](CC(=O)NCCCCc2ccccc2)C[C@@]2(C(=O)OC)CCCCC=C12	-15	?	?	?	?	?
CC(C)NC(=O)C[C@@H]1CCNC[C@@H]1Cc1cc(CSc2ccccc2)on1	·	29%[176 µM]	·	·	·	·
OCCCNc1ncnc2sc3c(c12)CCN(Cc1ccccc1)C3	3	57%	-6%	?	18µM*	1%
CCOc1ccc(-c2cc(NC(=O)c3ccccc3)c(C(=O)OC)s2)cc1	·	-4%	·	?	12µM*	·
O=c1oc2ccc(Br)cc2cc1-c1nc(-c2ccccc2)cs1	·	-12%	·	·	·	·
CCOc1ccc(Cl)cc1CN(C)Cc1cc2n(n1)CCCNC2	·	-2%	·	·	·	·
C=CCNC(=S)Nc1ccc2nc(C)c(C)nc2c1	11	-2%	3%	?	18µM*	5%
CC(=O)c1ccc(Nc2nc(N3CCOCC3)nc(N3CCOCC3)n2)cc1	-54*	0%	14%	?	-20%	11%
Cc1c(C(C)C)c(=O)n(-c2ccccc2)n1C	·	-10%[22.9 µM]	·	6%	-20%	·
CCCCCCSc1ccc(-c2nc3ccccn3c2NCCCC)cc1	?	-26%	2%	23µM*	15µM*	4%
COc1ccc(-c2nc(SCC(=O)NCC3CCCO3)c(-c3ccc(C)cc3)[nH]2)cc1OC (centres undefined)	·	-5%	·	?	?	·
Cc1cc(C)cc(NC(=O)c2ccc(Oc3nccnc3N3CCCCC3)cc2)c1	·	-11%	·	·	·	·
COCCNC(=O)c1ccc2c(c1)N(C)C(CC(=O)N1CCCOCC1)CO2 (centres undefined)	·	-6%	·	·	·	·
COc1ccc(CNC(=O)Oc2ccccc2)cc1Cl	10	0%	-28%	?	12µM*	-24%
Fc1ccc(NC(=S)Nc2cccnc2)c(Cl)c1	34	?	23%	10%	-6%	15%
SMILES	IL1B secr inh	12-LOX inh	HT1080NT lethal	TDP1 cell CPT	DT40 TDP1 no CPT	HT1080 IDH1KD tx
Cc1ccc(-c2cccc(-c3cc(=O)oc4ccc(C(C)(C)C)cc34)c2)cc1	34	5%	2%	?	23µM*	0%
CCOc1ccc(CCNC(=O)c2cc3cccc4c3n2CCS4)cc1	·	?	·	9.2µM*	?	·
Nc1c(-c2cccc(Cl)c2)cnn1-c1cccc(C(F)(F)F)c1	-61*	?	?	?	16µM*	-28%
O=C1c2cccc3c([N+](=O)[O-])ccc(c23)C(=O)N1c1ccccn1	-114*	95%[57.4 µM]	26µM*	3.7µM*	2.9µM*	?
COc1ccc(NC(=O)Nc2cccc([N+](=O)[O-])c2)cc1Cl	-84*	-6%	-1%	18µM*	9.2µM*	-5%
Cc1ccc(NC(=O)C(=O)NCCCN2CCCC2=O)cc1	-1	-9%	-9%	?	2%	-5%

Source: PubChem (National Center for Advancing Translational Sciences (NCATS))
